Measured values published in ChEMBL document CHEMBL4513216, “Probing the Open Global Health Chemical Diversity Library for Multistage-Active Starting Points for Next-Generation Antimalarials” (ACS Infect Dis, 2020).
The whole screen tested about 69,000 compounds, of which about 8,600 (12%) showed an effect of 50% or more. The full list was thinned out, with strong results kept by preference.

Each molecule was assayed on Plasmodium berghei (assay: Screen against P. berghei liver stage (PbLuc), transformed with Luciferase, at 10uM). Conditions: tested at 10 uM.
Format: functional, HepG2

Row | Structure (SMILES) | INHIBITION
1 | COc1ccc(OCC(=O)NS(=O)(=O)c2ccc(Br)s2)cc1 | 60.9%
2 | CN(Cc1ccco1)C(=O)CN1C(=O)c2ccccc2C1=O | 33.4%
3 | CC(=O)Nc1ncc(S(=O)(=O)Nc2ccccc2)s1 | 40.8%
4 | CC(C)c1cc(N2CCC(CCC(=O)NC3CC3)CC2)n2nccc2n1 | 33.5%
5 | Cc1noc(C)c1-c1ccnc(C2CCN(S(=O)(=O)N(C)C)CC2)c1 | 35.2%
6 | COc1ccc(C(=O)N2CCOCC2c2ccc(C)o2)cc1 (centres undefined) | 68%
7 | CN(Cc1ccccc1)S(=O)(=O)N1C[C@@H](C(=O)O)[C@H](C2CC2)C1 | 61.8%
8 | CN(C)C(=O)c1c[nH]nc1C1CCN(S(=O)(=O)c2ccc(Cl)cc2)CC1 | 24.8%
9 | Cc1nccc(N2CCCC(c3nnc(Cn4ccnc4C)n3C)C2)n1 (centres undefined) | 1.74%
10 | Cc1ccccc1SC1CCN(C(=O)C2CNCC(=O)N2)CC1 (centres undefined) | 1.37%
11 | COc1ccc(NC(=O)N2CCN(CCSc3ccccc3)CC2)cc1 | -28.15%
12 | CCCN(CCC)c1ncc(S(=O)(=O)c2ccccc2)c(N)n1 | 52.4%
13 | Cc1nccn1-c1ccc(=O)n(CCNC(=O)c2cccs2)n1 | 18.7%
14 | O=C(N1CCCC1)N1CCC2(CC1)CN(c1cccnc1)C(=O)CO2 | 82.9%
15 | CCc1nnsc1C(=O)N1CCCC(c2nc3ccccc3[nH]2)C1 (centres undefined) | 26.9%
16 | Cc1ccc(CN2C[C@@H]3COC[C@H](NS(C)(=O)=O)[C@@H]3C2)o1 | 6.38%
17 | Cc1oc(C(=O)O)cc1S(=O)(=O)Nc1cccc(Cl)c1F | -46.2%
18 | CCc1ncc(CN2CCc3nc4sc(C)cc4c(=O)n3CC2)cn1 | 13%
19 | c1csc(CN2CC(c3nc(-c4cnccn4)no3)C2)c1 | -12.6%
20 | COC(=O)c1cccn1C1CCN(C(=O)c2cc(F)ccc2C)CC1 | 8.64%
21 | O=C(c1ncccn1)N1C[C@H]2CCC[C@@]2(COCC2CCOCC2)C1 | 0%
22 | O=C(NCCCC(=O)N1Cc2ccccc2C1)NCc1ccsc1 | 23.5%
23 | CC1(C)CN(Cc2cc(C3CCCCC3)no2)CC[C@]1(C)O | 47.7%
24 | Cc1n[nH]cc1CNCC(O)c1ccc(F)c(F)c1 (centres undefined) | 1.24%
25 | CCC(C(=O)NCC1=CCCN(C)C1)c1ccccc1 (centres undefined) | 0.348%
26 | Cn1nc(C2CCN(C(=O)Cc3cccc(F)c3)CC2)c2cccnc21 | 46.6%
27 | CCS(=O)(=O)CC(=O)NC1CCc2nccn2C1 (centres undefined) | 36.3%

Row | Structure (SMILES) | INHIBITION
28 | CC(C)c1nnc2n1CCN(Cc1cc(Cl)c3c(c1)OCO3)C2 | 33.7%
29 | CNC(=O)[C@@H](C1CCCCC1)N1CCC[C@H]1C(=O)NCCN1CCCC1 | 0.112%
30 | COCCNc1nc(N2CCCC2)nc2nccnc12 | 6.29%
31 | COCCNC(=O)Cn1c(-c2ccc(F)cc2)nc(C)c(CCO)c1=O | -20.7%
32 | CCc1nc2n(n1)CC(NCCC(=O)Nc1cc(C)on1)CC2 (centres undefined) | 7.08%
33 | Cn1cc(C2CCCN2C(=O)c2ccc(Br)o2)cn1 (centres undefined) | 12.2%
34 | Cn1cc(CCNC(=O)NCc2ccc3c(c2)OCCO3)cn1 | 24.5%
35 | COc1ccc(N2CCC(NS(=O)(=O)N(C)C(C)C)CC2)cc1 | 34.1%
36 | O=C(CN1CCOCC1)N1CCC2(CCCN(C3CCOCC3)C2=O)C1 (centres undefined) | -9.02%
37 | OCC(O)CSCc1ccc(Cl)cc1Cl (centres undefined) | 53.9%
38 | c1csc(CN2CCc3ncnc(C4CCOC4)c3CC2)c1 (centres undefined) | 33%
39 | Cn1ccnc1CN1CCC2(CC1)CN(Cc1ccccc1)C(=O)CO2 | 33%
40 | Cn1ccnc1CCC1CCCCN1Cc1cnc(N2CCCC2)nc1 (centres undefined) | -25%
41 | NC(=O)N1CCCCCC1C1CCN(c2nccc(C(F)(F)F)n2)CC1 (centres undefined) | 61.8%
42 | COc1cc(CNC(C)c2ccc(F)c(F)c2)cc2c1OCCO2 (centres undefined) | 66.7%
43 | CCOc1ccccc1C(=O)Nc1cccc(C[S+](C)[O-])c1C (centres undefined) | 16.645%
44 | O=C(NC1CCC1)[C@H]1C[C@H]2CN(CC3CC3)C[C@@H]1O2 | 65.3%
45 | Cc1cc(O)c(OCC(=O)Nc2nc3c(s2)CCCCC3)cn1 | 54.9%
46 | COC(=O)CNc1ccc(-c2nc(Cc3ccc(OC)cc3)no2)cn1 | 26.6%
47 | CCC[C@H]1CN(S(C)(=O)=O)C[C@@H]1NC(=O)Cc1ccc(OC)cc1 | -26.9%
48 | CCNC(=O)C1CCN(Cn2nc(-c3ccc(F)cc3)oc2=O)CC1 | 30.6%
49 | COCCCN1CC2(CCN(Cc3cc(C(C)C)no3)CC2)CC1=O | 41.2%
50 | CCn1ncc2c1C(COC)N(C(=O)CCc1ccccc1)CC2 (centres undefined) | 43%
51 | Cc1noc(C2CN(S(=O)(=O)C3CC3)Cc3ccnn3C2)n1 (centres undefined) | 34.6%
52 | Cc1ccc2oc(C(=O)N3CCCC(n4nc(C)nc4C)C3)cc2n1 (centres undefined) | -2.95%
53 | CC(=O)c1ccn(CC(=O)Nc2nn(CC3CC3)c3ccccc23)n1 | 71.9%
54 | COCCc1noc(CN2CCCC2c2noc(C3CC3)n2)n1 (centres undefined) | -14.1%
